{"source": "paper PMC5540273", "about": "(PLoS ONE, 2017);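 further: KINOMEscan kinase panel screen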", "data": [{"system": "SNRK", "conditions": "concentration: 1 μM, replicates: in singlicate; n = 1", "units": {"%Inh": "%"}, "values": [{"compound": "O=C(NCCCN1CCCC1=O)c1cnc(NCc2cc(Cl)ccc2Cl)nc1NC1CCNCC1", "%Inh": 0}, {"compound": "Cn1cc(-c2ccc3c(c2)CCN3C(=O)Cc2cccc(C(F)(F)F)c2)c2c(N)ncnc21", "note": "[GSK2606414]", "%Inh": 1}, {"compound": "CN1c2ccc(-c3ccc(C(=O)NCCO)cc3)cc2-c2[nH]ncc2S1(=O)=O", "%Inh": 0}, {"compound": "CSc1nn2c(=O)cc(N3CCOCC3)nc2n1Cc1cccc(Cl)c1Cl", "note": "[GSK2347225]", "%Inh": 0}, {"compound": "Cc1cccc(-c2nc(Nc3ccc4[nH]nnc4c3)c3ccccc3n2)n1", "note": "[GW867587]", "%Inh": 0}, {"compound": "O=C(CCO)NCCn1ccc2ncnc(Nc3ccc(Oc4cccc(C(F)(F)F)c4)c(Cl)c3)c21", "%Inh": 0}, {"compound": "Cc1ccc(O)cc1Nc1cc(C(F)(F)F)nc2ccc(-c3ccncc3)cc12", "note": "[GW630823]", "%Inh": 0}, {"compound": "CCC(CC)(CC)n1cnc2c(N)ncnc21", "note": "[SKF-97620]", "%Inh": 30}, {"compound": "Fc1cccc(COc2ccc(Nc3ncnc4cc[nH]c34)cc2Cl)c1", "%Inh": 21}, {"compound": "Fc1ccc(-c2ncn(CCCNCc3ccccc3)c2-c2ccncc2)cc1", "%Inh": 5}, {"compound": "COc1ccc(Nc2nccc(N3CCC(NC(=O)Nc4ccc5c(c4)OCO5)C3)n2)cc1", "note": "(stereo not drawn) [GSK1379745]", "%Inh": 0}, {"compound": "CSc1ccc(NC2=C(c3ccccc3Cl)C(=O)NC2=O)cc1", "note": "[SB-342411]", "%Inh": 0}, {"compound": "FC(F)(F)c1ccc(-c2cc(-c3c[nH]nc3-c3ccccn3)ccn2)cc1", "note": "[GW599550]", "%Inh": 100}, {"compound": "O=C(Nc1n[nH]c2nc(-c3ccco3)c(Br)cc12)c1ccc(CN2CCCC2)cc1.O=C(O)[C@H](O)[C@@H](O)C(=O)O", "note": "[SB-742352]", "%Inh": 0}, {"compound": "Clc1cc(Nc2ncnc3cc[nH]c23)ccc1OCc1ccccn1", "%Inh": 26}, {"compound": "COc1ccc(NC(=O)Nc2ccc(C)c(-c3ccc(C(=O)Nc4ccncc4)cc3)c2)cc1", "note": "[GSK1398475]", "%Inh": 0}, {"compound": "Fc1ccc(Nc2nccc(-c3c(-c4ccc(Cl)cc4)nn4ncccc34)n2)cc1F", "note": "[GW829058]", "%Inh": 0}, {"compound": "Nc1nc(-c2ccc3c(N)n[nH]c3c2)cc(N2CCC[C@@H](C(=O)Nc3ccccc3)C2)n1.O=C(O)C(F)(F)F.O=C(O)C(F)(F)F", "note": "[GSK2288359]", "%Inh": 0}, {"compound": "CS(=O)(=O)CCNCc1nc(-c2ccc3ncnc(Nc4ccc(OCc5cccc(F)c5)c(Cl)c4)c3c2)cs1.Cl", "note": "[GW583340]", "%Inh": 0}, {"compound": "Cl.Cl.c1ccc(-c2cc3ccncc3cc2OC2CCNCC2)cc1", "note": "[GSK1122999]", "%Inh": 14}, {"compound": "COC(=O)c1c(-c2ccccc2)c2cc(Cl)ccc2c(=O)n1Cc1ccc(S(C)(=O)=O)cc1", "%Inh": 0}, {"compound": "OCCOCCn1ccc2ncnc(Nc3ccc(Oc4cccc(Cl)c4)c(Cl)c3)c21", "%Inh": 0}, {"compound": "CC(C)(C)c1ccc(-n2cnc3c(N)ncnc32)cc1", "note": "[SKF-97263]", "%Inh": 0}, {"compound": "CNc1nccc(-c2c(-c3ccc(F)cc3)ncn2CCCN2CCOCC2)n1", "note": "[SB-222516]", "%Inh": 18}, {"compound": "CN1CCC(n2cnc(-c3ccc(F)cc3)c2-c2ccnc(NC3CCNCC3)n2)CC1", "note": "[SB-229482]", "%Inh": 1}, {"compound": "CC(C)(C)OC(=O)NC1CCCN(c2cc(-c3ccc4c(N)n[nH]c4c3)nc(N)n2)C1", "note": "(stereo not drawn) [GSK2286096]", "%Inh": 3}, {"compound": "Cl.Fc1ccccc1COc1ccc(Nc2ncnc3ccc(-c4nnc(C(F)(F)F)o4)cc23)cc1Cl", "note": "[GW424170]", "%Inh": 0}, {"compound": "Clc1ccc(-c2cc(-c3c[nH]nc3-c3ccccn3)ccn2)cc1", "note": "[GW681251]", "%Inh": 0}, {"compound": "CC(C)N1CCC(n2cnc(-c3ccc(F)cc3)c2-c2ccnc(N)n2)CC1", "note": "[SB-223132]", "%Inh": 0}, {"compound": "FC(F)(F)c1cc(Nc2nccc(-c3c(-c4ccc(Cl)cc4)nn4ncccc34)n2)ccc1Cl", "note": "[GW829351]", "%Inh": 0}, {"compound": "COc1cc2ncnc(Nc3ccc(OCc4ccccc4Br)c(Cl)c3)c2cc1OC.Cl", "note": "[GI261590]", "%Inh": 0}, {"compound": "Clc1cccc(-c2nc(Nc3ccncc3)c3ccccc3n2)c1", "note": "[GW873004]", "%Inh": 0}, {"compound": "Cl.Cn1ccc(-c2cccc(Nc3ccnc4cc(-c5nccs5)ccc34)c2)n1", "note": "[GW525701]", "%Inh": 0}, {"compound": "COc1cc2c(Nc3cccc(NC(=O)c4ccccc4)c3)ncnc2cc1OCCCN1CCOCC1", "note": "[GSK223810]", "%Inh": 0}, {"compound": "N#Cc1ccc(Oc2ccc(Nc3ncnc4cc[nH]c34)cc2Cl)cc1", "%Inh": 38}, {"compound": "Cn1ccc2ncnc(Oc3ccc(NC(=O)Nc4cccnc4)c(Cl)c3)c21", "%Inh": 0}]}, {"system": "SRC", "conditions": "concentration: 1 μM, replicates: in singlicate; n = 1", "units": {"%Inh": "%"}, "values": [{"compound": "O=C(NCCCN1CCCC1=O)c1cnc(NCc2cc(Cl)ccc2Cl)nc1NC1CCNCC1", "%Inh": 0}, {"compound": "Cn1cc(-c2ccc3c(c2)CCN3C(=O)Cc2cccc(C(F)(F)F)c2)c2c(N)ncnc21", "note": "[GSK2606414]", "%Inh": 5}, {"compound": "CN1c2ccc(-c3ccc(C(=O)NCCO)cc3)cc2-c2[nH]ncc2S1(=O)=O", "%Inh": 46}, {"compound": "CSc1nn2c(=O)cc(N3CCOCC3)nc2n1Cc1cccc(Cl)c1Cl", "note": "[GSK2347225]", "%Inh": 26}, {"compound": "Cc1cccc(-c2nc(Nc3ccc4[nH]nnc4c3)c3ccccc3n2)n1", "note": "[GW867587]", "%Inh": 26}, {"compound": "O=C(CCO)NCCn1ccc2ncnc(Nc3ccc(Oc4cccc(C(F)(F)F)c4)c(Cl)c3)c21", "%Inh": 0}, {"compound": "Cc1ccc(O)cc1Nc1cc(C(F)(F)F)nc2ccc(-c3ccncc3)cc12", "note": "[GW630823]", "%Inh": 18}, {"compound": "CCC(CC)(CC)n1cnc2c(N)ncnc21", "note": "[SKF-97620]", "%Inh": 0}, {"compound": "Fc1cccc(COc2ccc(Nc3ncnc4cc[nH]c34)cc2Cl)c1", "%Inh": 16}, {"compound": "Fc1ccc(-c2ncn(CCCNCc3ccccc3)c2-c2ccncc2)cc1", "%Inh": 24}, {"compound": "COc1ccc(Nc2nccc(N3CCC(NC(=O)Nc4ccc5c(c4)OCO5)C3)n2)cc1", "note": "(stereo not drawn) [GSK1379745]", "%Inh": 22}, {"compound": "CSc1ccc(NC2=C(c3ccccc3Cl)C(=O)NC2=O)cc1", "note": "[SB-342411]", "%Inh": 38}, {"compound": "FC(F)(F)c1ccc(-c2cc(-c3c[nH]nc3-c3ccccn3)ccn2)cc1", "note": "[GW599550]", "%Inh": 3}, {"compound": "O=C(Nc1n[nH]c2nc(-c3ccco3)c(Br)cc12)c1ccc(CN2CCCC2)cc1.O=C(O)[C@H](O)[C@@H](O)C(=O)O", "note": "[SB-742352]", "%Inh": 22}, {"compound": "Clc1cc(Nc2ncnc3cc[nH]c23)ccc1OCc1ccccn1", "%Inh": 15}, {"compound": "COc1ccc(NC(=O)Nc2ccc(C)c(-c3ccc(C(=O)Nc4ccncc4)cc3)c2)cc1", "note": "[GSK1398475]", "%Inh": 0}, {"compound": "Fc1ccc(Nc2nccc(-c3c(-c4ccc(Cl)cc4)nn4ncccc34)n2)cc1F", "note": "[GW829058]", "%Inh": 14}, {"compound": "Nc1nc(-c2ccc3c(N)n[nH]c3c2)cc(N2CCC[C@@H](C(=O)Nc3ccccc3)C2)n1.O=C(O)C(F)(F)F.O=C(O)C(F)(F)F", "note": "[GSK2288359]", "%Inh": 0}, {"compound": "CS(=O)(=O)CCNCc1nc(-c2ccc3ncnc(Nc4ccc(OCc5cccc(F)c5)c(Cl)c4)c3c2)cs1.Cl", "note": "[GW583340]", "%Inh": 0}, {"compound": "Cl.Cl.c1ccc(-c2cc3ccncc3cc2OC2CCNCC2)cc1", "note": "[GSK1122999]", "%Inh": 0}, {"compound": "COC(=O)c1c(-c2ccccc2)c2cc(Cl)ccc2c(=O)n1Cc1ccc(S(C)(=O)=O)cc1", "%Inh": 23}, {"compound": "OCCOCCn1ccc2ncnc(Nc3ccc(Oc4cccc(Cl)c4)c(Cl)c3)c21", "%Inh": 0}, {"compound": "CC(C)(C)c1ccc(-n2cnc3c(N)ncnc32)cc1", "note": "[SKF-97263]", "%Inh": 1}, {"compound": "CNc1nccc(-c2c(-c3ccc(F)cc3)ncn2CCCN2CCOCC2)n1", "note": "[SB-222516]", "%Inh": 0}, {"compound": "CN1CCC(n2cnc(-c3ccc(F)cc3)c2-c2ccnc(NC3CCNCC3)n2)CC1", "note": "[SB-229482]", "%Inh": 0}, {"compound": "CC(C)(C)OC(=O)NC1CCCN(c2cc(-c3ccc4c(N)n[nH]c4c3)nc(N)n2)C1", "note": "(stereo not drawn) [GSK2286096]", "%Inh": 0}, {"compound": "Cl.Fc1ccccc1COc1ccc(Nc2ncnc3ccc(-c4nnc(C(F)(F)F)o4)cc23)cc1Cl", "note": "[GW424170]", "%Inh": 0}, {"compound": "Clc1ccc(-c2cc(-c3c[nH]nc3-c3ccccn3)ccn2)cc1", "note": "[GW681251]", "%Inh": 0}, {"compound": "CC(C)N1CCC(n2cnc(-c3ccc(F)cc3)c2-c2ccnc(N)n2)CC1", "note": "[SB-223132]", "%Inh": 0}, {"compound": "FC(F)(F)c1cc(Nc2nccc(-c3c(-c4ccc(Cl)cc4)nn4ncccc34)n2)ccc1Cl", "note": "[GW829351]", "%Inh": 0}, {"compound": "COc1cc2ncnc(Nc3ccc(OCc4ccccc4Br)c(Cl)c3)c2cc1OC.Cl", "note": "[GI261590]", "%Inh": 0}, {"compound": "Clc1cccc(-c2nc(Nc3ccncc3)c3ccccc3n2)c1", "note": "[GW873004]", "%Inh": 0}, {"compound": "Cl.Cn1ccc(-c2cccc(Nc3ccnc4cc(-c5nccs5)ccc34)c2)n1", "note": "[GW525701]", "%Inh": 0}, {"compound": "COc1cc2c(Nc3cccc(NC(=O)c4ccccc4)c3)ncnc2cc1OCCCN1CCOCC1", "note": "[GSK223810]", "%Inh": 94.7}, {"compound": "N#Cc1ccc(Oc2ccc(Nc3ncnc4cc[nH]c34)cc2Cl)cc1", "%Inh": 3}, {"compound": "Cn1ccc2ncnc(Oc3ccc(NC(=O)Nc4cccnc4)c(Cl)c3)c21", "%Inh": 16}]}]}
